CHX counter: Cycloheximide Counterscreen for Small Molecule Inhibitors of Shiga Toxin; cell reporter, cycloheximide protein synthesis inhibition counterscreen; max response, %; 300,000 tested, 12% active; AID 2314, 2010; in the data active means max response mostly above about 13%, no sharp cut-off; inactive means mostly below about 14%; further: read at 38.3 µM for the half of the compounds with a filed dose; 0% is about no effect
AmpC inh no detg: qHTS Inhibitors of AmpC Beta-Lactamase (assay without detergent). P00811. AmpC nitrocefin hydrolysis, absorbance 480 nm, 0.0001% Triton. Potency, µM (highest dose often 57.1 µM), for inactives: at the top dose activity change, negative = inhibition, most hits filed as inhibitors. 330,000 tested, 0.52% active. AID 485341, 2010;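 further: potency means the concentration at half of the fitted maximal effect; plate controls were no compound for no effect and no enzyme for full effect; nearly all actives have a fitted effect of over 20% in size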
Target sequence (P00811 whole entry, looked up): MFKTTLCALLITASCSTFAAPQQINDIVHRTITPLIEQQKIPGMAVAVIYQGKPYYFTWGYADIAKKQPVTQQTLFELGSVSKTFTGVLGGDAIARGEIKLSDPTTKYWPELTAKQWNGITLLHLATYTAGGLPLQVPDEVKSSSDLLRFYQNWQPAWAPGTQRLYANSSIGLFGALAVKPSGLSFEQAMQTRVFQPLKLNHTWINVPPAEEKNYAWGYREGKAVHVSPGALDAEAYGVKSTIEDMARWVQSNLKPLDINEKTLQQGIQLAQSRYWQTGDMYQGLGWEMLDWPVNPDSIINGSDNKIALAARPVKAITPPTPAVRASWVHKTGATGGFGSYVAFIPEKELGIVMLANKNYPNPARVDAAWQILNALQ
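AmpC (5.3 nM in the dispensed reagent) in 20 mM phosphate pH 7.0 with 0.01% (detergent screen) or 0.0001% Triton X-100 was preincubated with compounds for 15 min at room temperature. Nitrocefin was then added from an 800 uM solution, and hydrolysis was followed at 480 nm.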
AmpC detergent: qHTS Inhibitors of AmpC Beta-Lactamase (assay with detergent); P00811; AmpC hydrolysis of nitrocefin, absorbance 480 nm, 0.01% Triton; Potency, µM (series often up to 114 µM), inactives show at the top dose activity change, negative = inhibition, actives largely listed as inhibitors; 370,000 tested, 0.041% active; AID 485294, 2010;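 further: potency means the concentration at half of the fitted maximal effect; 0% = no-compound wells and -100% = no-enzyme wells; nearly all actives have a fitted effect of over 25% in size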
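20 mM phosphate pH 7.0 + 0.01% (detergent screen) or 0.0001% Triton X-100; 5.3 nM AmpC reagent; cpd preinc 15 min RT; nitrocefin (800 uM stock) to start; A480 q20 s × 4 min; Activity was normalised to no-enzyme and no-compound control wells.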
Shiga toxin inh: A qHTS for Small Molecule Inhibitors of Shiga Toxin; Vero cells, Shiga toxin protein synthesis inhibition reporter; AID 2315, 2010; 290,000 tested, 9.2% active; inhibition, % at 38.7 µM; in the data active means inhibition mostly above about 28%, no sharp cut-off; inactive means mostly below about 43%; further: 0% is about no effect
NS1 function inh: qHTS Assay for Inhibitors of Influenza NS1 Protein Function; Potency, µM (highest dose often 46.1 µM), for the others: at the highest dose activity, positive = more growth; 270,000 tested, 0.4% active; calls by dose curve; further: potency means the concentration at half of the fitted maximal effect; actives are rising curves; nearly all actives have a fitted effect of over 50% in size
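In this qHTS, NS1 from influenza A is expressed in budding yeast, where it slows growth. Cells are switched from glucose to 2% galactose medium (pH 6.0, -URA), treated with compound, and growth recovery is read at OD600.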
Starred values were filed as active, the others as inactive; u = inconclusive; x = no result given; [ ] = remark or other dose. Shown is part of a subset that was picked to be rich in hits. Unless noted, the call rests on the fitted dose curve; in most records, active means well fitted curve in the direction sought with a large enough effect; inconclusive means small, poorly fitted or top-dose-only effect, or another doubt; inactive means no such curve, though single readings can be large; an effect the other way counts as inactive or inconclusive.

SMILES	CHX counter	AmpC inh no detg	AmpC detergent	Shiga toxin inh	NS1 function inh
O=C(Nc1cccc2c1C(=O)NC2=O)c1ccccc1[N+](=O)[O-]	-2	-15%	0%	-1	1%
Cc1ccc(N)cc1N	x	-10%	1%	x	x
Nc1nc(CSc2nc3ccccc3[nH]2)cs1	25*	-21%	-7%	47*	-147%
COc1ccc(-c2nnc(SCC(C)C)o2)cc1	58*	22%	-6%	55*	-4%
Clc1ccc(COn2nnc3ccccc32)c(Cl)c1	44*	x	-5%	109*	-23%
O=C(O)c1ccc(-c2sc(Nc3ccccc3)n[n+]2-c2ccccc2)cc1	20*	-24%	-11%	26	11%
Cc1csc(NC(=O)CSc2nccn2C)n1	29*	-21%	u	30	5%
Cc1c(C(=O)OCCOc2ccccc2)[nH]c2c1C(=O)CCC2	29*	-14%	-6%	47*	-69%
COc1cccc(C(=O)N/N=C(\CC(C)C)c2ccccc2)c1	22*	-9%	u	55*	-15%
Nc1c(Cl)cc2c(c1Oc1ccccc1)C(=O)c1ccccc1C2=O	29*	-21%	-13%	27	-65%
Cc1ccc(C)n1-c1ccc(N2CCOCC2)cc1	22*	65%	-7%	71	u
Cc1occc1C(=O)NNC(=O)c1cccc(F)c1	14	-16%[11.4 µM]	u	8	x
C=CCSc1ncc(C(=O)OCC)c(N)n1	41*	-10%	5%	51*	2%
CN(C)c1ccc(C2Nc3ccccc3C(=O)N2NS(C)(=O)=O)cc1 (stereo not drawn)	15*	-11%	-1%	20	-3%
c1coc(-c2nc3cc4ccccc4cc3nc2-c2ccco2)c1	26*	x	x	66*	x
CN1CCCN(C(=O)c2cc3c(s2)CCCC3)CC1	3	-16%	11%	24	10%
O=C(N/N=C1\CCCc2oc(C(=O)O)cc21)c1ccccc1	44*	-20%	5%	74*	-1%
COc1ccc(OC)c(N/C(C)=C/C(=O)c2ccncc2)c1	-3	0%	-2%	-11	-21%
Cc1ccccc1OC(=O)n1c(=S)oc2cc(Cl)ccc21	16*	-6%	-10%	43	-36%
COCC1CCCCN1C(=O)c1cccc(OC2CCN(C(=O)C3CC3)CC2)c1 (stereo not drawn)	50*	107%	7%	81*	24%
Cc1nnsc1C(=O)NNc1ccc(C(C)C)cc1	40*	-18%	5%	59*	-4%
OC[C@H]1O[C@@H](n2cnc3c(Nc4ccccc4)ncnc32)[C@H](O)[C@@H]1O	27	-21%	-7%	108*	-2%
CSc1nc2ccc3nc(NC(=O)c4cccs4)sc3c2s1	43*	-6%	3%	51*	-4%
COc1ccc2oc(=O)c(-c3nc(-c4cc(OC)c(OC)c(OC)c4)no3)cc2c1	x	x	20%	x	x
COc1ccc(/C=C/c2ccc3ccccc3[n+]2C)cc1OC	44*	-7%	0%	71*	-2%
SMILES	CHX counter	AmpC inh no detg	AmpC detergent	Shiga toxin inh	NS1 function inh
Cc1ccc(C(=O)/C=C/Nc2ccccc2C(N)=O)cc1	19*	-44%	2%	24	-20%
COc1ccc(-c2nc3c(s2)CN(S(C)(=O)=O)CC3)cc1OC	13	1%	4%	31	-3%
Cc1ccc(/C=N\NC(=O)c2cncc(Br)c2)o1	-2	-30%	-5%	14	0%
CCOC(=O)[C@H]1[C@H]2COc3ccc(Cl)cc3[C@@H]2N2C(=O)[C@@H](C)NC(=O)[C@@]12C	x	-6%	x	x	x
COc1ccc(-c2ccc(SCC(=O)NC3CCCCC3)nn2)cc1OC	37*	16%	-5%	65*	-1%
CC(C)CC(=O)n1nc(-c2cccnc2)nc1NCc1ccc(F)cc1	x	x	-10%	x	x
COCCC(=O)N1CCC(Oc2ccc(C(=O)N3CCCCC3CCO)cc2)CC1 (stereo not drawn)	17	77%	u	11	12%
CN(C)C(=O)CCc1ccc2c3c([nH]c2c1)[C@]1(C)[C@@H](C(=O)N2CCOCC2)C[C@H](CC(=O)NCCCn2ccnc2)C(=O)N1CC3	x	-8%	x	x	x
CCc1cc(C(=O)Nc2ccc(C)cc2Br)cs1	57*	-21%	-5%	71*	-25%
CCCc1nc2oc3ccccc3c(=O)c2c(=O)n1-c1ccc(C)cc1	36*	-27%	7%	66*	-7%
O=C(CNC(=O)c1ccc(Cl)cc1Cl)OCc1cn2cc(Br)ccc2n1	x	-19%	x	x	x
N#CC1(c2nc3ccccc3[nH]2)CC1c1ccc2c(c1)OCO2 (stereo not drawn)	-2	-42%	-3%	-4	-66%
O=C(CN1C(=O)C2(SCC(=O)N2c2ccc(F)cc2)c2ccccc21)NCCc1ccccc1 (stereo not drawn)	x	x	7%	x	x
CC(C)(C)C(=O)N1CCc2cc(-c3csc(N)n3)ccc21	6	-32%	-9%	27	-14%
COc1ccc(C(=O)c2oc3ccc(OC)cc3c2N)cc1	29*	-4%	-2%	70*	-16%
Cc1occc1C(=O)Nc1nnc(-c2cccs2)s1	34*	-30%	-4%	107*	-37%
CCS(=O)(=O)N1CCc2cc(C(=O)N3CCN(c4ccccc4)CC3)ccc21	x	x	6%	x	x
Nc1nonc1-c1nc2ccccc2n1CC(=O)N/N=C/c1ccc(-c2cccc(C(=O)O)c2)o1	34*	-19%	-11%	70*	x
COc1ccccc1CNC(=O)c1cc2cc(C)ccc2n1C	x	x	17%	x	x
O=C(NC(=S)NCC1CCCO1)c1ccc(Cl)cc1Cl (stereo not drawn)	16*	-8%	-6%	56*	20%
CCC1=[N+](CC(=O)c2ccc(C)cc2)CCn2cccc21	24*	-10%	7%	48	9%
O=S(=O)(c1ccc2c(c1)OCCO2)N1CCN(S(=O)(=O)c2cc(F)c(F)cc2F)CC1	-9	x	x	-11	x
O=C(Nc1ccc2c(c1)OCCO2)C1CCN(C(=O)c2ccc(Cl)cc2)CC1	30*	-17%	-6%	48*	-7%
CC1(C)CC(=O)C(C(O)c2ccccc2)C(C)(C)N1 (stereo not drawn)	1	-11%	3%	-18	23%
CCCC[C@H](NC(=O)[C@H](CC(C)C)NC(=O)CNC(=O)[C@@H](NC(=O)[C@H](Cc1ccccc1)NC(=O)[C@H](CO)NC(=O)[C@@H](N)CC(=O)O)C(C)C)C(N)=O	-7	x	x	-11	x
Cc1ccc(-c2nnc(-c3cccc(NC(=O)c4cccs4)c3)o2)cc1	11	-31%	u	39*	19%
NC(N)=NCCC[C@H](N)C(=O)NCC(=O)N[C@@H](CC(=O)O)C(=O)O	-4	x	x	-5	x
CNc1nc(-c2ccc3c(c2)CCN3C(=O)c2ccccc2F)c(C)s1	18*	-1%	4%	61*	0%

Screening data from PubChem BioAssay.
